Compound activity as filed in PubChem BioAssay.
VACV mCherry inh: vaccinia inhibition (mCherry reporter) | Potency, µM (top dose mostly 36.5 µM), for the others: at the highest dose activity change, negative = inhibition, most hits filed as inhibitors | 310,000 tested, 0.63% active | Vaccinia virus mCherry reporter infection, fluorescence; calls by dose curve; tested in A549 cells; note: nearly all actives have a fitted effect of over 35% in size
HCV inh: inhibitors of hepatitis C virus infection | AID 651820 | 340,000 tested, 3.4% active | Potency, µM (doses to about 41.8 µM), without a hit: at the top dose activity change, negative = inhibition, usual class: inhibitors | Huh7.5.1 HCVcc-Cre infection, luciferase reporter, 44 h; active = well fitted inhibition curve with a large enough effect; inconclusive = small, poorly fitted or top-dose-only effect, or another doubt; inactive = no such curve, though single readings can be large or run the other way
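After 44 h co-culture of compound, cells and HCVcc-Cre (~0.5 moi), substrate is added for 15 min at room temperature and luciferase measured over 15 sec. Cells were seeded at 1,000/well and pre-cultured 4 h.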
FMDV inh: antivirals against foot and mouth disease virus. AID 1159524. FMDV antiviral cell-based qHTS. Potency, µM (highest dose often 57.9 µM), without a hit: at the highest dose activity change, negative = inhibition, usual class: inhibitors. 410,000 tested, 1.2% active; calls by dose curve; tested in HEK293T cells; note: read-out not given here; nearly all actives have a fitted effect of over 45% in size
Lassa entry inh: Lassa virus entry inhibition; AID 540256; 300,000 tested, 1.2% active; Potency, µM (titrated, usually from 37.9 µM), without a hit: at the highest dose activity change, negative = inhibition, usual class: inhibitors; Lassa virus pseudotype entry inhibition, cell reporter; calls by dose curve; tested in HEK293 cells; note: nearly all actives have a fitted effect of over 50% in size
Vaccinia Venus: vaccinia inhibition (Venus reporter); AID 720580; Potency, µM (doses to about 36.5 µM), for the others: at the top dose activity change, negative = inhibition, actives largely listed as inhibitors; 330,000 tested, 0.46% active; Vaccinia virus Venus reporter expression, fluorescence; calls by dose curve; tested in A549 cells; note: nearly all actives have a fitted effect of over 30% in size
MARV entry inh: blocks Marburg virus binding to or entry into cells. Marburg virus pseudotyped entry inhibition, cell reporter. Potency, µM (titrated, usually from 37.8 µM), inactives show top-dose activity change, negative = inhibition, actives largely listed as inhibitors. 300,000 tested, 1.8% active. AID 540276; calls by dose curve; tested in HEK293 cells
The depositor's hits bear a star; i = inactive; ? = inconclusive; . = not tested or not shown; [ ] = dose if it differs, or a comment. This is a sample that favours compounds with a hit; in the whole collection about 5.3% have one here. % is set by controls: 0 for no effect and ±100 for the full control effect; potency is the fitted concentration of half-maximal effect.

SMILES	VACV mCherry inh	HCV inh	FMDV inh	Lassa entry inh	Vaccinia Venus	MARV entry inh
COc1cc(CNC(=O)c2cc(-c3cc(OC)ccc3Cl)n[nH]2)cc(OC)c1	i	.	-17%	.	-5%	.
COC(=O)C1=C(C)N(Cc2ccccc2)C(=O)NC1c1cccc(F)c1 (centres undefined)	.	.	.	.	.	3%[14.2 µM]
COc1ccc(-c2nnc(NC(=O)c3ccc(S(=O)(=O)N4CCCc5ccccc54)cc3)o2)cc1	-16%	10µM*	-17%	?	-16%	?
CCC(Sc1nnc(-c2ccc(C)c(Cl)c2)n1CC)C(=O)Nc1nccs1 (centres undefined)	.	?	22µM*	?	.	?
CC(=O)c1cccc(NC(=O)C2Cc3c(-c4cccc(C(C)=O)c4)ccnc3O2)c1 (centres undefined)	2%	.	22µM*	.	-3%	.
COc1ccccc1N1CCN(C(=O)CCCN2C(=O)c3cccc4cccc(c34)C2=O)CC1	11µM*	8.9µM*	?	-15%	-27%	?
O=C(Nc1ccc(S(=O)(=O)C(F)F)cc1)c1cccc(S(=O)(=O)N2CCOCC2)c1	-7%	?	18µM*	-28%	-16%	?
CCNC(=S)N1CCN(c2nc(-c3cccc(OC)c3)cs2)CC1	.	?	-14%	.	.	.
CC(=O)N1CCC[C@H]1C(=O)NCC1Cc2cc(-c3cnccn3)cc(Cl)c2O1 (some centres undefined)	-10%	.	2%	.	2%	.
COc1ccc(/C=C/C(=O)NC(=S)NNC(=O)c2ccco2)cc1	.	?	-15%	4.5µM*	?	?
CC(=NNC(=S)N(Cc1ccccn1)Cc1ccccn1)c1cnccn1	1.4µM*	?	-6%	2.8µM*	3.5µM*	?
Cc1cc(NC(=O)COn2nnc3ccc(S(C)(=O)=O)cc32)ccc1Br	.	10µM*	-25%	.	.	.
CCc1cccc(CC)c1NC(=O)CSc1nc2ccc(N3C(=O)C4C5C=CC(C5)C4C3=O)cc2s1 (centres undefined)	?	11µM*	?	?	?	?
CCOc1c(Br)cc(CNc2ccc(N3CCOCC3)cc2)cc1OC	?	?	-15%	.	0%[7.34 µM]	.
CN(C(=O)c1cnn(-c2ncc3c(n2)-c2ccccc2CCC3)c1C1CC1)C1CCOC1 (centres undefined)	-18%	.	27%	.	-17%	.
Cc1ccccc1CS(=O)(=O)c1ncc(Cl)c(C(=O)Nc2ccc(F)cc2)n1	.	-21%	?	.	.	.
Oc1c(C(Nc2cccnc2)c2ccccc2F)ccc2cccnc12 (centres undefined)	10µM*	.	.	.	?	.
CC(C)(C)c1ccc(CC(=O)N2CCC2(C)C(=O)Nc2ccc3[nH]ncc3c2)cc1 (centres undefined)	?	.	-17%	.	-25%	.
Cc1ccc(C(=O)N/C(=C\c2ccc(-c3ccccc3[N+](=O)[O-])o2)C(=O)NCCCN2CCOCC2)cc1	?	25µM*	-13%	?	-13%	?
C[C@H]1CC[C@H]2C(=O)N[C@H](Cc3ccccc3)C(=O)N2[C@H]1c1ccccc1	.	.	.	.	.	-17%[14.2 µM]
COc1ccc([C@@H]2Sc3ccccc3N(CCN(C)C)C(=O)[C@@H]2OC(C)=O)cc1	-14%	-7%[8.37 µM]	-16%	2.3µM*	-13%	?
O=C([C@@H]1CC1(c1ccccc1)c1ccccc1)N1CCOCC1	.	.	.	.	.	-6%
COc1cc(-c2ccno2)ccc1S(=O)(=O)N1CCN(c2ccccc2)CC1	-4%	.	11%	-15%[46.1 µM]	-7%	.
Cc1c(C(=O)Nc2ccc(OC(F)(F)F)cc2)sc2nc3n(c(=O)c12)CCC3	.	-18%	?	-15%	-27%	?
COc1ccc(OC)c(CNC(=O)Cn2nc(C)c3nn(-c4ccc(Cl)cc4)c(C)c3c2=O)c1	-18%	.	-27%	25%[46.1 µM]	-6%	.
SMILES	VACV mCherry inh	HCV inh	FMDV inh	Lassa entry inh	Vaccinia Venus	MARV entry inh
N[C@H](C(=O)O)C1C(C(=O)O)C1C(=O)O (some centres undefined)	-11%	.	-4%	.	-14%	.
Cc1ccc2c(c1)CN(CCNC(=O)c1ccc3nc(C)[nH]c3c1)CC(C)O2 (centres undefined)	-11%	.	-5%	.	-1%	.
COc1ccc(NC(=O)c2ccco2)cc1NC(=O)C(C)(C)Oc1ccc(Cl)cc1	-21%	.	45µM*	?	-20%	?
Cc1ccc(NC(=O)C2CCCN(S(=O)(=O)c3cccc4cccnc34)C2)cc1Cl (centres undefined)	-30%	.	?	?	-24%	?
COc1ccc(-n2cc(-c3ccccc3)c3c(=O)[nH]cnc32)cc1	?	1%	-15%	21µM*	?	?
CS(=O)(=O)c1ccc(C(=O)OCC(=O)NC23CC4CC(CC(C4)C2)C3)cc1[N+](=O)[O-]	?	?	35µM*	-8%	?	?
COc1ccccc1CN1CCC(CNS(=O)(=O)c2cc(-c3onc(C)c3C)ccc2OC)CC1	?	10µM*	11%	-1%[46.1 µM]	-26%	.
COCCCNC(=O)c1c(N)n(-c2ccccc2)c2nc3ccccc3nc12	-30%	13µM*	-23%	-16%	-10%	?
Cc1ccc(S(=O)(=O)c2nc(Nc3ccccc3)sc2Cl)cc1	.	11µM*	?	-28%	.	?
Cc1ccccc1C(=O)N/N=C/c1ccc([N+](=O)[O-])s1	-22%	?	.	-24%	?	4.1µM*
CC1(C)CC(=O)C2=C(C1)O[C@@]1(CCCCN3C(=O)c4ccccc4C3=O)Cc3c(ccc4ccccc34)[C@H]2O1	.	.	.	.	.	-27%[14.2 µM]
Cc1cc2nc(/N=C(\N)NC(=O)C(C)C)nc(C)c2cc1C	?	11µM*	-27%	?	1µM*	?
CCCn1c2ccc(C)cc2c2nnc(SCCN3CCCCC3)nc21	?	8.9µM*	-16%	-23%[46.1 µM]	?	?
CN(C(=O)OC(C)(C)C)c1ccc(-c2nc3ccccc3s2)cc1	.	.	100µM*	.	.	.
O=Cc1[nH]c2ccccc2c1N(C(=O)CCl)c1ccc([N+](=O)[O-])cc1	-25%	?	-19%	?	-4%	?
CCN1CCN(c2ccc(Nc3ccnc4ccccc34)cc2)CC1	.	11µM*	0%	.	.	.
CNC(=S)N/N=C/c1ccc(N(C)C)cc1	i	10%	52%	1%	-13%	-26%
CCC(OC(=O)c1ccc(S(C)(=O)=O)c([N+](=O)[O-])c1)C(=O)NC1C2CC3CC(C2)CC1C3 (centres undefined)	.	.	40µM*	.	.	.
Cc1occc1C(=O)Nc1cccc(-c2nc(CNC(=O)c3cccc(C#CC(C)(C)O)c3)c(C)o2)c1	?	.	20µM*	.	?	.
Cc1ccc(COC(=O)c2nn(C)c(=O)c3ccccc23)cc1	-17%	10µM*	?	?	-20%	27%[46.1 µM]
CC1CCC(C(C)C)C(OCC(O)CNC(C)(C)C)C1 (centres undefined)	-16%	-8%	-11%	.	-20%	.
CCCCCCCCCCCCCCCC[n+]1ccc(CC(O)c2c(C)[nH]c3ccccc23)c2ccccc21 (centres undefined)	i	.	.	.	i	.
COc1cccc(-n2c(=O)c3sc4ccccc4c3n(CC(=O)NC3CCCCC3)c2=O)c1	-10%	.	0%	5%[46.1 µM]	-3%	?
